Compound activity deposited in PubChem BioAssay by National Center for Advancing Translational Sciences (NCATS).
Shown are actives, neighbours in structure and some others; about 3.6% of the full set was active somewhere.
TGFb SMAD3 inh: TGF-b pathway inhibition | 410,000 compounds, 1.2% hits | HepG2 CAGA-GFP TGF-b/SMAD3 reporter, GFP fluorescence, 18 h; TGF-beta stimulated, 500 pg/mL final | Potency, µM (top dose mostly 46.1 µM), for the others: at the top dose activity, negative = inhibition, most hits filed as inhibitors; note: % is set by controls: 0 for no effect and ±100 for the full control effect; nearly all actives have a fitted effect of over 65% in size
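Inhibition of TGF-beta-driven CAGA-GFP reporter expression in HEPG2 cells is measured by cellular GFP fluorescence after 18 h stimulation with 500 pg/mL recombinant TGF-beta in 1% FBS medium at 37 degrees C.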
HepG2 viability: kills HepG2 cells in TGF-b inhibitor counter-screen; Potency, µM (highest dose often 46.1 µM), inactives show top-dose activity change, negative = cytotoxicity, usual class: cytotoxic; 410,000 compounds, 0.76% hits; HepG2 CAGA-GFP viability, ATP luminescence, 18 h
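HepG2 CAGA-GFP cells (1000/well, DMEM with 1% FBS) received compound, then TGF-beta at 500 pg/mL final, and were incubated 18 hours at 37 degrees C. Viability was read by CellTiter-Glo luminescence. Media-only wells were set as complete cell-killing and DMSO as no toxicity.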
Nrf2 ARE act: Nrf2 pathway activation; Potency, µM (titrated, usually from 46.1 µM), without a hit: at the highest dose activation, hits mostly activators; AID 624171; AREc32 ARE-luciferase reporter (MCF7-derived line), luminescence, 24 h; 410,000 compounds, 0.31% hits; note: % of control where 0% means no effect; nearly all actives have a fitted effect of over 65% in size
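ARE activation measured as luciferase luminescence (Steady-Glo, 30 min RT) in AREc32_Fluc cells after 24 hr compound exposure at 37 deg C, 5% CO2; cells seeded overnight at 1000/well in OPTI-MEM, 5% FBS.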
A549 viability: A549 cytotoxicity, counter-screen for Nrf2 inhibitors; A549 ARE-Fluc cells, CellTiter-Fluor viability, 18-24 h; AID 504648; Potency, µM (highest dose often 46 µM), for inactives: top-dose activity change, negative = cytotoxicity, hits mostly inhibitors; 390,000 compounds, 0.16% hits; note: % is set by controls: 0 for no effect and ±100 for the full control effect
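A549 ARE-Fluc cells in 5% FBS OPTI-MEM, 5000 cells/well, rested 2 h then exposed to compounds in concentration-response for 18-24 h at 37 °C. Viability by CellTiter-Fluor fluorescence (Ex 405/Em 525) after 30 min; luciferase luminescence (BugLite, 15 min, RT) read afterwards.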
Nrf2 block: blocks Nrf2 signaling. A549 ARE-Fluc reporter, luciferase luminescence, 18-24 h. Potency, µM (highest dose often 46 µM), for the others: at the top dose activity change, negative = inhibition, hits mostly inhibitors. 360,000 compounds, 2.1% hits. AID 504444; note: % is set by controls: 0 for no effect and ±100 for the full control effect; nearly all actives have a fitted effect of over 60% in size
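Concentration-response testing used A549 ARE_Fluc cells at 5000 cells/well. Following an 18-24 h compound incubation, viability was read by fluorescence (Ex 405/Em 525) and luciferase output by luminescence.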
Numbers without * were called inactive; u = inconclusive; x = not tested or not shown; ! = a repeat was not active. Calls come from the whole dose curve; as a rule, active = well fitted curve in the direction sought with a large enough effect; inconclusive = small, poorly fitted or top-dose-only effect, or another doubt; inactive = no such curve, though single readings can be large; an effect the other way counts as inactive or inconclusive. Potency is the fitted concentration of half-maximal effect.

SMILES	TGFb SMAD3 inh	HepG2 viability	Nrf2 ARE act	A549 viability	Nrf2 block
CCCCCCCCCCS(=O)(=O)N/N=C/c1ccc(O)cc1	12.6µM*	-94.2%	5.0%	0.8%	-6.5%
COc1ccc(NC(=O)CSc2ccc3ccccc3c2)cc1S(=O)(=O)N1CCCCC1	0.0%	4.2%	2.7%	-13.0%	7.31µM*
CCN1CCc2c(C#N)c(N3CCOCC3)nc(NCc3ccccc3)c2C1	u	1.8%	0.5%	0.8%	9.0%
CC1CCCCN1C(=O)CCn1c(=O)oc2ccccc21 (configuration not stated)	3.1%	-0.5%	0.0%	-0.6%	u
COc1ccc(-c2nn(-c3ccccc3)cc2C(=O)N(C)CC(=O)Nc2cccc(F)c2)cc1	u	-38.5%	-0.9%	6.2%	-3.9%
CCOC(=O)c1[nH]c2ccc(OC)cc2c1NC(=S)N1CCN(c2cccc(C)c2C)CC1	17.8µM*	10µM*	6.3%	-10.5%	u
COc1ccc(CN2[C@@H](CC(C)=O)c3ccc(/C=C/C(C)=O)cc3S2(=O)=O)cc1	u	11.2µM*!	23.2%	-0.1%	4.4%
COCCCNC(=O)C1CCN(C(=O)c2cc3sccc3n2Cc2ccc(F)cc2)CC1	0.7%	-18.8%	0.7%	-0.4%	u
CC(=O)c1ccc(N2CCN(C(=O)CCS(=O)(=O)c3ccc4c(c3)CCN4C(C)=O)CC2)cc1	6.1%	-1.2%	-0.9%	-2.1%	-21.0%
COc1cc(C(=O)Nc2scc(-c3ccc(Br)cc3)c2C(=O)O)cc(OC)c1OC	1.8%	9.0%	-0.9%	-15.9%	16.4µM*
COc1ccc(NC(=O)/C(Cl)=C(/Cl)S(=O)(=O)Cc2ccccc2)cn1	u	6.31µM*	u	u	x
COc1ccc(CCN2C(=O)CC(NNC(=O)c3ccc(F)cc3)C2=O)cc1OC (configuration not stated)	-13.2%	6.7%	-0.5%	-3.4%	-1.4%
CCCN(CCC)c1ccc(/C=C/c2ccnc3ccccc23)cc1	217.3%	10µM*	x	x	x
NS(=O)(=O)c1ccc(NC(=O)COC(=O)C23CC4CC(CC(C4)C2)C3)cc1	u	-28.5%	-0.1%	-0.1%	9.7%
O=C(CC(C(=O)O)c1ccc(F)cc1)c1ccc(Cl)cc1 (configuration not stated)	2.3%	1.9%	0.2%	5.2%	u
Cc1ccc(S(=O)(=O)N2CCOCC2)cc1C(=O)N1CCN(c2ccc(C(F)(F)F)cn2)CC1	14.4%	1.1%	4.1%	-0.2%	25.9µM*
COc1ccc(NC(=O)Cn2nnc(-c3ccccc3NS(=O)(=O)c3ccccc3)n2)cc1	u	4.8%	-0.3%	-12.6%	20.6µM*
O=S(=O)(c1ccc(Cl)cc1)c1snnc1-c1ccccc1	14.1µM*	-72.7%	u	u	-21.5%
O=C(CCl)N(c1ccccc1)C1CCS(=O)(=O)C1 (configuration not stated)	u	12.6µM*	-2.9%	u	23.1µM*
CCCCCC(=O)Nc1ccccc1N1CCN(c2ccccc2)CC1	-12.4%	-26.7%	2.6%	-8.5%	-25.5%
CC(=O)Nc1ccc(NC(=O)C(C)OC(=O)c2oc3ccccc3c2C)cc1 (configuration not stated)	-3.0%	4.5%	-0.4%	3.2%	-12.6%
CCN(CC)c1nc(SCCOC(=O)Nc2ccccc2)nc(N(CC)CC)n1	u	-24.1%	2.7%	u	20.6µM*
Cc1cc(C(=O)OCC(=O)NCc2cccs2)ccc1[N+](=O)[O-]	-3.9%	2.0%	2.7%	-6.9%	22.7%
Cc1ccc(SC(CC(=O)c2ccc(F)cc2)C(=O)O)cc1 (configuration not stated)	2.8%	-11.8%	u	-23.3%	-19.5%
O=C(/C=C/c1c(F)cccc1Cl)c1ccc(O)cc1	u	-59.2%	12.6µM*	-3.4%	-15.2%
SMILES	TGFb SMAD3 inh	HepG2 viability	Nrf2 ARE act	A549 viability	Nrf2 block
COc1ccc(Cn2cc(C(=O)c3ccc(Cl)cc3)c(=O)c3cc4c(cc32)OCO4)cc1	u	-20.3%	-0.1%	u	u
COc1ccc(/C=C/C(=O)c2ccc[nH]2)c(OC)c1OC	35.1%	-18.8%	u	1.2%	21.7%
Cc1cc2c(NC3CCCCC3)ncnc2s1	7.1%	-24.7%	3.2%	-12.4%	11.6µM*
O=C(Nc1ccc(N2CCOCC2)c(S(=O)(=O)Nc2ccccc2Cl)c1)c1ccc(F)cc1	0.0%	-12.9%	3.4%	-17.2%	u
COc1cc(OC)cc(-c2nnc(SCC(=O)NCc3cccs3)o2)c1	6.9%	-34.9%	2.2%	0.2%	5.3%
COC(=O)c1cc(CSc2nc3ccc(C)cc3[nH]2)oc1C	-13.9%	-3.2%	2.1%	-2.7%	20.6µM*
